According to ChEMBL document CHEMBL2218924, “A broad activity screen in support of a chemogenomic map for kinase signalling research and drug discovery” (Biochem J, 2013):

Experiments:
[1] = target: T1, Inhibitor of nuclear factor kappa-B kinase subunit alpha (Homo sapiens) (UniProt O15111); details: at 1 µM
T1 sequence (whole entry): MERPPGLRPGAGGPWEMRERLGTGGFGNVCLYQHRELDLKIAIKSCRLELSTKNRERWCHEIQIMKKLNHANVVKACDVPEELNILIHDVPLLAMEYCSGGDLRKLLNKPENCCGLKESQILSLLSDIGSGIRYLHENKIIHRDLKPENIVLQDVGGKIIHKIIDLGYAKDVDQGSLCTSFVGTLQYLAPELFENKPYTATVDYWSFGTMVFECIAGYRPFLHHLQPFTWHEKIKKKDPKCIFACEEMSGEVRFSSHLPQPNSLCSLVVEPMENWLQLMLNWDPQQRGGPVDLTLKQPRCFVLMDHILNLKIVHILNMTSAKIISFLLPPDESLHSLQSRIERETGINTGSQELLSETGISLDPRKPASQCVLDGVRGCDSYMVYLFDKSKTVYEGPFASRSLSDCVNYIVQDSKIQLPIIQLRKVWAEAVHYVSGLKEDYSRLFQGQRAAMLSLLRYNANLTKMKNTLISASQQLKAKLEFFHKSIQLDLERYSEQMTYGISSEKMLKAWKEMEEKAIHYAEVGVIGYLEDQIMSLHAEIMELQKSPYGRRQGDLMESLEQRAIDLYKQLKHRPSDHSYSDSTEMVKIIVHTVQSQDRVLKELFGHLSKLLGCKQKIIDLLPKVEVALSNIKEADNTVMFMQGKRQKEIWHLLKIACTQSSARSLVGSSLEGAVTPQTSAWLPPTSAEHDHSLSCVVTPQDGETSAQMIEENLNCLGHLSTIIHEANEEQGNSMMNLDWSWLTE

[2] = target: T1, Inhibitor of nuclear factor kappa-B kinase subunit alpha (Homo sapiens); details: at 10 µM
[3] = target: T2, Inhibitor of nuclear factor kappa-B kinase subunit beta (Homo sapiens) (UniProt O14920); details: at 1 µM
T2 sequence (whole entry): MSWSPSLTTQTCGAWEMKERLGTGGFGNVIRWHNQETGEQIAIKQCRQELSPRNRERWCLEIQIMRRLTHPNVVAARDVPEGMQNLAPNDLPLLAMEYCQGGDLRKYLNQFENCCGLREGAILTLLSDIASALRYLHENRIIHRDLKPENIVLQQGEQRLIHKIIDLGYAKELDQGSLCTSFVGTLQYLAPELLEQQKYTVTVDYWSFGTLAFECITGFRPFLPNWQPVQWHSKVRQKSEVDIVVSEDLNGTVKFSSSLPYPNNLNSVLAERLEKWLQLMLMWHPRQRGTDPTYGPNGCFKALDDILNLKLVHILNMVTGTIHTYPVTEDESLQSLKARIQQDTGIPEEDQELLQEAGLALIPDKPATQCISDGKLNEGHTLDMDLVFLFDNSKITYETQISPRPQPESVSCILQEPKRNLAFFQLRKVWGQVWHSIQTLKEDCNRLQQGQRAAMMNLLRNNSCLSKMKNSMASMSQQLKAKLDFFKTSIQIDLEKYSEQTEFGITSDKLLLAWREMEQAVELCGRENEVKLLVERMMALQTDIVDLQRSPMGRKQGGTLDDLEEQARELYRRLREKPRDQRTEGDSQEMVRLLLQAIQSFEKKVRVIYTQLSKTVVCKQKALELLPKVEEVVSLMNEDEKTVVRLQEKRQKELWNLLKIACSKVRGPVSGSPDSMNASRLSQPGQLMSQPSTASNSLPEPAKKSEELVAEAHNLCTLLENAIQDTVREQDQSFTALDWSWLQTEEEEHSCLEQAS

[4] = target: T2, Inhibitor of nuclear factor kappa-B kinase subunit beta (Homo sapiens); details: at 10 µM
[5] = target: Insulin receptor (Homo sapiens) (UniProt P06213); details: at 1 µM
[6] = target: Insulin receptor (Homo sapiens) (UniProt P06213); details: at 10 µM
[7] = target: Insulin receptor (Homo sapiens) (UniProt P06213); details: at 1 µM; remark: listed apart in the source
[8] = target: Insulin receptor (Homo sapiens) (UniProt P06213); details: at 10 µM; remark: listed apart in the source
[9] = target: Interleukin-1 receptor-associated kinase 1 (Homo sapiens) (UniProt P51617); details: at 1 µM
[10] = target: Interleukin-1 receptor-associated kinase 1 (Homo sapiens) (UniProt P51617); details: at 10 µM
[11] = target: T3, Interleukin-1 receptor-associated kinase 4 (Homo sapiens) (UniProt Q9NWZ3); details: at 1 µM
T3 sequence (whole entry): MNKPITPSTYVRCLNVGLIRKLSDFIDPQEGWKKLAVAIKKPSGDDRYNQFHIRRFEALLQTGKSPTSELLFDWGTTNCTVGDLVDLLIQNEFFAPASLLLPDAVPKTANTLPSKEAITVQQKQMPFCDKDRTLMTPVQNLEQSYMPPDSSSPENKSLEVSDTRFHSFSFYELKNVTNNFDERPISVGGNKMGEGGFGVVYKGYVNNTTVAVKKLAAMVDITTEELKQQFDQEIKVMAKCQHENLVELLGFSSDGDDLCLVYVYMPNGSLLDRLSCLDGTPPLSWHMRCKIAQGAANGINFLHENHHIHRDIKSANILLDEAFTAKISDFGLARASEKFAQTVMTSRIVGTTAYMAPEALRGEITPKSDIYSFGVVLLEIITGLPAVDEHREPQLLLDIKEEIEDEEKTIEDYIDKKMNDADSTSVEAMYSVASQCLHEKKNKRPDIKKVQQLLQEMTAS

[12] = target: T3, Interleukin-1 receptor-associated kinase 4 (Homo sapiens); details: at 10 µM
[13] = target: Insulin receptor-related protein (Homo sapiens) (UniProt P14616); details: at 1 µM
[14] = target: Insulin receptor-related protein (Homo sapiens) (UniProt P14616); details: at 10 µM
[15] = target: T4, Tyrosine-protein kinase ITK/TSK (Homo sapiens) (UniProt Q08881); details: at 1 µM
T4 sequence (whole entry): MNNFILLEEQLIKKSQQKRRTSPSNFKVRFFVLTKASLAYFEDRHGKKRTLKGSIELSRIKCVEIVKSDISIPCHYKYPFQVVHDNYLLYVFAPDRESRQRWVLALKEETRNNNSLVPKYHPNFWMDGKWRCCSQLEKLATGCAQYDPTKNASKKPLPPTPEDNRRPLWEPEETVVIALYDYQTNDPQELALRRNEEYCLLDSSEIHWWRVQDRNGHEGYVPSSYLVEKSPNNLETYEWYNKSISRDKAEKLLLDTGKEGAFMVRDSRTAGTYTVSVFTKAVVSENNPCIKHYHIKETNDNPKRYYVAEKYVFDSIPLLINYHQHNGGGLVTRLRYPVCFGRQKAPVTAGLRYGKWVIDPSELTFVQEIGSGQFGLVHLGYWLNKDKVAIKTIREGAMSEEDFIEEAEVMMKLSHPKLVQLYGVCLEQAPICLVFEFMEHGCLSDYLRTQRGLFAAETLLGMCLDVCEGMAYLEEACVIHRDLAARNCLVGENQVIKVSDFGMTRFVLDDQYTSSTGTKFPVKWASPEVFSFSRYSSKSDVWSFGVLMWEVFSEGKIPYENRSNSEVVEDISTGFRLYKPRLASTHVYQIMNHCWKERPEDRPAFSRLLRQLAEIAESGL

[16] = target: T4, Tyrosine-protein kinase ITK/TSK (Homo sapiens); details: at 10 µM
[17] = target: Tyrosine-protein kinase JAK2 (Homo sapiens) (UniProt O60674); details: at 1 µM
[18] = target: Tyrosine-protein kinase JAK2 (Homo sapiens) (UniProt O60674); details: at 10 µM
[19] = target: T5, Tyrosine-protein kinase JAK3 (Homo sapiens) (UniProt P52333); details: at 1 µM
T5 sequence (whole entry): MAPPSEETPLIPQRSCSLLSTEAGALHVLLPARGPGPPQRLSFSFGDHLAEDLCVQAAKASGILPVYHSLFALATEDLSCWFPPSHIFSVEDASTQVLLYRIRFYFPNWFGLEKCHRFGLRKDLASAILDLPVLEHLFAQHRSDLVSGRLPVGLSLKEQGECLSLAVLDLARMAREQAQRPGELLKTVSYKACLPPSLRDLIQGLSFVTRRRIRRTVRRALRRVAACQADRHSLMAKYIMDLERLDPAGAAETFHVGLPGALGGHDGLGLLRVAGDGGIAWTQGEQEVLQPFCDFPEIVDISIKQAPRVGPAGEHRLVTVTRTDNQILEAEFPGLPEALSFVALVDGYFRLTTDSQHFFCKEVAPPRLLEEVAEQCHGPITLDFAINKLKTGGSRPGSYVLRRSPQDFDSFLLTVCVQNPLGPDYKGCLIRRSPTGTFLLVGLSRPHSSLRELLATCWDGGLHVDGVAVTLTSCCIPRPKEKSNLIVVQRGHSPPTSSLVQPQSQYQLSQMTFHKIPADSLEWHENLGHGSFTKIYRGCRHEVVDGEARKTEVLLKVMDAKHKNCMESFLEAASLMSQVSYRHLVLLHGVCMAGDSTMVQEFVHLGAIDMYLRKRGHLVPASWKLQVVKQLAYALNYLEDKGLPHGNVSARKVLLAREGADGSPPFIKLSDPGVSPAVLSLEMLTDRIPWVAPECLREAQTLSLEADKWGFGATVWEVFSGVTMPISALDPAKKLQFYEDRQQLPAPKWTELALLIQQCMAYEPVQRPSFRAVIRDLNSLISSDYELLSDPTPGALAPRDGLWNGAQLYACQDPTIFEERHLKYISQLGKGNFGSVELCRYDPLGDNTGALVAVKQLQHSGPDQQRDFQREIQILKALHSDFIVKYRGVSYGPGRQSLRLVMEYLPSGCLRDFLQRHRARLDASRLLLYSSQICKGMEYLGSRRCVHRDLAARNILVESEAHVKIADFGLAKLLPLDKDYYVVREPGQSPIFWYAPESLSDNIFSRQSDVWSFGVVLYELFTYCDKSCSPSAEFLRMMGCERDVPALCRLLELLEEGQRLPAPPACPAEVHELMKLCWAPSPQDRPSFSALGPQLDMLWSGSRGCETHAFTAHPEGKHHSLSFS

[20] = target: T5, Tyrosine-protein kinase JAK3 (Homo sapiens); details: at 10 µM

Chain of Tyrosine-protein kinase JAK2 (Homo sapiens) (O60674 whole entry): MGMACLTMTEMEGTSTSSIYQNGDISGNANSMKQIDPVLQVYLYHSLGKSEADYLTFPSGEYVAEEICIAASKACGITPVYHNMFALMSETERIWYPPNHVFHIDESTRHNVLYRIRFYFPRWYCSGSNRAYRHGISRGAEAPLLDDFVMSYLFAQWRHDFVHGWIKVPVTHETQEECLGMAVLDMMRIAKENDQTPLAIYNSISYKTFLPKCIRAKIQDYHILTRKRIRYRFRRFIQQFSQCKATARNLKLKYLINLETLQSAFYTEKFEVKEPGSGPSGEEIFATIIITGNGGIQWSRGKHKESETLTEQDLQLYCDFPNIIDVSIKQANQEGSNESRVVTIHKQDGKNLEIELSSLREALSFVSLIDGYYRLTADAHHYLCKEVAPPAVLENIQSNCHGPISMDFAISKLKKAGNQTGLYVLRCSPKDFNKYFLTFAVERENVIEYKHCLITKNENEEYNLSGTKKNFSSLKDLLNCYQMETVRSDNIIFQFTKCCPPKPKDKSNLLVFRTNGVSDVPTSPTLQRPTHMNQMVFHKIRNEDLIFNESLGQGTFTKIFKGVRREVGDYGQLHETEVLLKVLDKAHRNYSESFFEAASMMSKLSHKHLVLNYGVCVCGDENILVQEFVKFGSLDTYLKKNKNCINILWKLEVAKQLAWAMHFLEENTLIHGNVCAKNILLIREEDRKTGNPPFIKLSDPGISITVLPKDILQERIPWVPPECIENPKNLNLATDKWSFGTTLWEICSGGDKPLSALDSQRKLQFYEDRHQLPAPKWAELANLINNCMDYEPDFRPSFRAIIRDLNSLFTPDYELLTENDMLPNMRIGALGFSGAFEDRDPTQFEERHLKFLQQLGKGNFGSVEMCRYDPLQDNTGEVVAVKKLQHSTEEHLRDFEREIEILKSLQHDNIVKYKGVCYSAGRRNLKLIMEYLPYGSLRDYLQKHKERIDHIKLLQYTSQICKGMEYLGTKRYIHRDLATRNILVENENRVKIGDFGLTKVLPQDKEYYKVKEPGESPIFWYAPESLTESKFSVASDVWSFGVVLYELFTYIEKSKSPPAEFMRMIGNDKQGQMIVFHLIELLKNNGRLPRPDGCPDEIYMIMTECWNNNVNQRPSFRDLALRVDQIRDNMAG
Chain of Insulin receptor (Homo sapiens) (P06213 28-758 limits assumed): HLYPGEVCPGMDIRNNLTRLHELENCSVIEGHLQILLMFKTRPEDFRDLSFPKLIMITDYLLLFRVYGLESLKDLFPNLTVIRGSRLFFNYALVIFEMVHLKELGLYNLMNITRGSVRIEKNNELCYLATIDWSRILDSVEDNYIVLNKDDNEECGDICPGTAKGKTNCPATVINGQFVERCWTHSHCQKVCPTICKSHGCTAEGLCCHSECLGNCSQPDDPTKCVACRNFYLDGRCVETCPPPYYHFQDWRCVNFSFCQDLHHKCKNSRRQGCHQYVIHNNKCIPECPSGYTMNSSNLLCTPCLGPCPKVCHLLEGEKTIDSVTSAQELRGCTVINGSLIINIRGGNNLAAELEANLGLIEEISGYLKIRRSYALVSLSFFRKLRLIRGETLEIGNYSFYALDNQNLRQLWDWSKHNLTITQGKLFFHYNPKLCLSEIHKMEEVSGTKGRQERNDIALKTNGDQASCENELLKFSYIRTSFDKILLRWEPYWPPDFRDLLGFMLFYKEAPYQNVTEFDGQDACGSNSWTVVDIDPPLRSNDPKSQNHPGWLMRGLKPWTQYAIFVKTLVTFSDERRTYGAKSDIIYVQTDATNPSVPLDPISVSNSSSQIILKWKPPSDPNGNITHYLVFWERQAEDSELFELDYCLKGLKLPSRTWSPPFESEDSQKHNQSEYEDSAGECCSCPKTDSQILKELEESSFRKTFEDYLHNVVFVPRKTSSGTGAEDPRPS
Chain of Insulin receptor (Homo sapiens) (P06213 763-1382 limits assumed): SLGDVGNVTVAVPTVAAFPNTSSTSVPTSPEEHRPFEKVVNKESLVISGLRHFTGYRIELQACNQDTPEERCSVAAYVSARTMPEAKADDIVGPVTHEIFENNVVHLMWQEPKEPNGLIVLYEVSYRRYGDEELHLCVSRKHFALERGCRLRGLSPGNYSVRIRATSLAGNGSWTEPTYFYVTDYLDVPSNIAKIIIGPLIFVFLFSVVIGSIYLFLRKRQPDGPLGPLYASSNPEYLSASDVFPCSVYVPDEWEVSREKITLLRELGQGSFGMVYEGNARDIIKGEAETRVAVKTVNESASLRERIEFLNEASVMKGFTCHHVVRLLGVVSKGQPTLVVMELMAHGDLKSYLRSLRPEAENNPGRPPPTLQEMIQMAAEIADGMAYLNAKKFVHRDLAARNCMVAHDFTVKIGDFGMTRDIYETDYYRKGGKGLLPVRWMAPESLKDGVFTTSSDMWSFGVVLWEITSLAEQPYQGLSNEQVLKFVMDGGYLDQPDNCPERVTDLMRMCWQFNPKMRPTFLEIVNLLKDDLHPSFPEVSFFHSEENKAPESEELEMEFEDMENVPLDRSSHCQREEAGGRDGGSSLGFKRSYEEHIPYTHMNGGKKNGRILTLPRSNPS
Chain of Interleukin-1 receptor-associated kinase 1 (Homo sapiens) (P51617 whole entry, looked up): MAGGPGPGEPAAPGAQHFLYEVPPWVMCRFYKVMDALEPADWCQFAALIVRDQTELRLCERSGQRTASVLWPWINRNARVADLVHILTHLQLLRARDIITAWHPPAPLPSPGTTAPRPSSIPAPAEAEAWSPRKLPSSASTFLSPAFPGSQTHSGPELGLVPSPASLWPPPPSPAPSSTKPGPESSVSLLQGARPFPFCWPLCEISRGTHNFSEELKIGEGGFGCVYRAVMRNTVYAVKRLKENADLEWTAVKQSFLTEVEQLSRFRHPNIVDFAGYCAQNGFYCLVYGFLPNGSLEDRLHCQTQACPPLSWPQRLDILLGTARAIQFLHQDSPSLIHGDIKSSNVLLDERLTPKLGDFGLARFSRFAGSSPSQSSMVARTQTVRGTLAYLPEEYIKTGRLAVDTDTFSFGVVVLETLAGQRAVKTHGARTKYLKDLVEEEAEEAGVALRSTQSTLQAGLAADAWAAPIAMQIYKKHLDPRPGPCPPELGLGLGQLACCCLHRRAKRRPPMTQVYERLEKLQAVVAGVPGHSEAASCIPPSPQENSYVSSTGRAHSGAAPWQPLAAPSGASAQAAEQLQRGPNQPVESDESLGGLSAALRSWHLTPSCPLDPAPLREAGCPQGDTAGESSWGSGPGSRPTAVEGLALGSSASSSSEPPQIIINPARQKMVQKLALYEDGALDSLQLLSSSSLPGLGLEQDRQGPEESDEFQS
Chain of Insulin receptor-related protein (Homo sapiens) (P14616 27-742 limits assumed): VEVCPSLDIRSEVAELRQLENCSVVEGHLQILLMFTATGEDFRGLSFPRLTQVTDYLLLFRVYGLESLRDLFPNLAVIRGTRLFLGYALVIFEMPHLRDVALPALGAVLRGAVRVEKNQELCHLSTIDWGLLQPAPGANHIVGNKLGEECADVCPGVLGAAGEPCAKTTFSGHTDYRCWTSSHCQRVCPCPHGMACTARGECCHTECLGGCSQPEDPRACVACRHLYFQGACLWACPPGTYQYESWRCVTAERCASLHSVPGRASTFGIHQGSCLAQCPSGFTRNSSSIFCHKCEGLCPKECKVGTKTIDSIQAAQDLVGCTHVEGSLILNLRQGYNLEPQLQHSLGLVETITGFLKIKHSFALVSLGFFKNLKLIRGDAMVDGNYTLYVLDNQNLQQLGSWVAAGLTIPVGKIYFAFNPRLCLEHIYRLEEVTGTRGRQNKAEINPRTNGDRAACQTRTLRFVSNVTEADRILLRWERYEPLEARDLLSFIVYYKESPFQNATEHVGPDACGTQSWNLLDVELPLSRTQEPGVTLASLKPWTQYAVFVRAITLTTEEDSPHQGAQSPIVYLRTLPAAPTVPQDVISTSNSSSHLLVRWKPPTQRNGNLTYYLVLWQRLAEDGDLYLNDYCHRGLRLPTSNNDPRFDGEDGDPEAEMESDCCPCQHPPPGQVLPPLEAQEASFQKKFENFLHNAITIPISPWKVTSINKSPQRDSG
Chain of Insulin receptor-related protein (Homo sapiens) (P14616 747-1297 limits assumed): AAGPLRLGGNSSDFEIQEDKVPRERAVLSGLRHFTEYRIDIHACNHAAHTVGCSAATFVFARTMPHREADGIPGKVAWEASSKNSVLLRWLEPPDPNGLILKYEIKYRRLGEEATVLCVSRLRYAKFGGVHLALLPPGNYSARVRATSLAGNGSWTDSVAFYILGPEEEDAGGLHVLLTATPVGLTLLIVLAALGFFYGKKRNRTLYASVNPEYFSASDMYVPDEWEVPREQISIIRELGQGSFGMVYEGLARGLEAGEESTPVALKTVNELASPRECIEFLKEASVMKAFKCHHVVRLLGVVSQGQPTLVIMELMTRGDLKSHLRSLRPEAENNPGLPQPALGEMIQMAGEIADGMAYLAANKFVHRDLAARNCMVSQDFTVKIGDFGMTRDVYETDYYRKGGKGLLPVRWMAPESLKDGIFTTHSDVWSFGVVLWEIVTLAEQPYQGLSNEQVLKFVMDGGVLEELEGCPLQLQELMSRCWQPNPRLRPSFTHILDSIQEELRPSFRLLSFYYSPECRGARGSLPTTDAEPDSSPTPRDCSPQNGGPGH

Row | SMILES | residual activity [1] [%] | residual activity [2] [%] | residual activity [3] [%] | residual activity [4] [%] | residual activity [5] [%] | residual activity [6] [%] | residual activity [7] [%] | residual activity [8] [%] | residual activity [9] [%] | residual activity [10] [%] | residual activity [11] [%] | residual activity [12] [%] | residual activity [13] [%] | residual activity [14] [%] | residual activity [15] [%] | residual activity [16] [%] | residual activity [17] [%] | residual activity [18] [%] | residual activity [19] [%] | residual activity [20] [%]
1 | COc1cc2ncnc(Nc3ccc(OCc4ccccc4)cc3)c2cc1OC | 105 | 99 | 117 | 103 | 115 | 98 | 102 | 104 | 81 | 102 | 127 | 92 | 125 | 57 | 107 | 99 | 110 | 90 | 101 | 100
2 | COC(=O)[C@@]1(O)C[C@H]2O[C@]1(C)n1c3ccccc3c3c4c(c5c6ccccc6n2c5c31)C(=O)NC4 | 2 | 3 | 17 | 3 | 42 | 20 | 7 | 0 | 1 | 0 | -2 | 0 | 6 | 1 | 15 | 1 | 2 | -1 | 0 | 0
3 | N/C(=N\[N+](=O)[O-])N/N=C\c1ccc(-c2cccc([N+](=O)[O-])c2)o1 | – | – | – | 99 | – | – | – | – | – | – | 100 | 85 | – | – | – | – | 86 | 85 | – | –
4 | CC(C)(C)c1cc(C=C(C#N)C#N)cc(Br)c1O | 101 | 99 | 98 | 99 | 122 | 108 | 109 | 105 | 117 | 107 | 112 | – | 105 | 102 | 105 | 104 | 110 | 113 | 105 | –
5 | C[S+]([O-])c1ccc(-c2nc(-c3ccc(F)cc3)c(-c3ccncc3)[nH]2)cc1 (centres undefined) | 113 | 96 | 104 | 101 | 94 | 129 | 103 | 98 | 108 | 97 | 113 | 86 | 109 | 56 | 100 | 104 | 112 | 119 | 107 | 112
6 | O=C1NC(=O)c2c1c1c3ccccc3n3c1c1c2c2ccccc2n1C1CCC3O1 | 93 | 73 | – | – | 94 | 79 | 100 | 88 | – | – | 38 | 18 | 74 | 63 | 88 | 70 | 86 | 82 | 8 | 9
7 | CCn1cnc2c(Nc3cccc(Cl)c3)nc(N[C@@H]3CCCC[C@@H]3N)nc21 | 99 | 89 | – | 93 | – | – | 70 | 34 | 85 | 64 | 85 | 23 | – | – | 89 | 39 | 116 | 78 | 112 | 119
8 | COc1cc(OC)c(/C=C2\C(=O)Nc3ccccc32)c(OC)c1 | – | – | – | – | 82 | 86 | 98 | 91 | 100 | 103 | 81 | 75 | 101 | 98 | 101 | 93 | – | 94 | 105 | 100
